Experimental data from PubChem BioAssay AID1851 (National Center for Advancing Translational Sciences (NCATS), 2009).
The whole screen tested about 16,000 compounds, of which about 5,700 (36%) were called active. Another 24% or so got no clear call; they are omitted. The call rests on the fitted dose curve; in most records, active means well fitted curve in the direction sought with a large enough effect; inconclusive means small, poorly fitted or top-dose-only effect, or effect the other way; inactive means no such curve, though single readings can be large or run the other way. Some of the results follow.
On the % scale 0 is the no-effect control and ±100 the full control effect.

Each compound was assayed against Cytochrome P450 1A2 (Homo sapiens) (UniProt P05177) (assay: Cytochrome panel assay with activity outcomes). Details: recombinant CYP, pro-luciferin dealkylation, luminescence, p450-cyp1a2; series mostly up to 57.1 µM; activity, negative = inhibition: at the top concentration.
Sequence of Cytochrome P450 1A2 (Homo sapiens) (P05177 whole entry, looked up): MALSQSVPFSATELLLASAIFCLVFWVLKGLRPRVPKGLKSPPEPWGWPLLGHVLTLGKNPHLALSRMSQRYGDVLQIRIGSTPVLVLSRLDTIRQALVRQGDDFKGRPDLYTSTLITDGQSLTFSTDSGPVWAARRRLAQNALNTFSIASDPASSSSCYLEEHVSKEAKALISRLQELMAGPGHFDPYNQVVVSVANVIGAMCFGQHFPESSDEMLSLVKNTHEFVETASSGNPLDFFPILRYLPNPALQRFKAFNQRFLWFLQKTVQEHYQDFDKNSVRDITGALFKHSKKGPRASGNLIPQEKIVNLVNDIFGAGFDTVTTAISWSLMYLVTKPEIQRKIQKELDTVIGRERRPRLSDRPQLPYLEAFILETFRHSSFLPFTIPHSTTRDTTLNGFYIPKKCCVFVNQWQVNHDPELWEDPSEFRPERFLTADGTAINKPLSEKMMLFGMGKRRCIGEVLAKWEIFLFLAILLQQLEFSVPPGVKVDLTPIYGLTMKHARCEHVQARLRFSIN
`CC1=CC(=C2C(=O)c3ccccc3C2=O)C=C(C)N1Cc1ccco1` was tested, and the AC50 was 1580 nM (active).
`CC[C@H](NC(C)C)[C@H](O)c1ccc(O)c(O)c1` was tested, and the AC50 was 12600 nM (active).
With `O=C(c1csnn1)N1CCC2(CCCN(c3ccccc3)C2)CC1` the AC50 was “inactive”.
With `COc1cc(C(=O)N2CCC(NC(=O)C(Cc3ccc(C(C)C)cc3)NC(C)=O)CC2)cc(OC)c1OC` (centres undefined) the “activity, negative = inhibition” value was -25.5% (inactive).
In the case of `COc1ccc2[nH]cc(C=O)c2c1`, the AC50 is reported as 7080 nM (active).
With `CCOC(=O)CC1C(=O)NCCN1S(=O)(=O)c1ccccc1Cl` (centres undefined) the “activity, negative = inhibition” value was 2.6% (inactive).
With `CC(C)=CCC/C(C)=C/CO/N=C1/[C@H]2O[C@@H]2[C@@H](O)[C@H]2[C@H]1CCn1c(=O)n(Cc3cc4c(cc3Cl)OCO4)c(=O)n12` the activity, negative = inhibition was -2.22% [at 11.4 µM] (inactive).
In the case of `O=C1CCCC2=C1C(c1ccc(OS(=O)(=O)c3ccc(Cl)cc3)cc1)C1=C(CCCC1=O)O2`, the “activity, negative = inhibition” value is reported as -1.84% (inactive).
With `COc1ccc2[nH]cc(CCNc3nc(-c4ccc(C(=O)N(C)C)cc4)nc4ccccc34)c2c1` the AC50 was 15800 nM (active).
In the case of `CCOC(=O)c1ccc(Nc2nc(C(=O)OCC)nc3ccccc23)cc1`, the AC50 is reported as 891 nM (active).
In the case of `O=C(O)c1nc(-c2ccccc2)[nH]c1C(=O)O`, the AC50 is reported as 1000 nM (active).
For `COc1ccc(C2C3=C(CC(C)(C)CC3=O)Oc3ncn(CC(C)C)c(=N)c32)cc1` (centres undefined), the “activity, negative = inhibition” value was -4.33% (inactive).
`COc1ccc(-n2nc(C(=O)NCC(=O)Nc3ccccn3)c3ccccc3c2=O)cc1` was tested, and the “activity, negative = inhibition” value was -4.65% (inactive).
For `Cc1ccc(-c2ccc(/C=N\NC(=O)c3cc4c(ccc5ccccc54)o3)o2)cc1[N+](=O)[O-]`, the AC50 was 22400 nM (active).
`CN(Cc1ccco1)c1ncnc2ccc(-c3cccc(C#N)c3)cc12` was tested, and the AC50 was 501 nM (active).
With `O=C(Nc1nccs1)c1sc2cc(Cl)ccc2c1Cl` the AC50 was 112 nM (active).
With `Cc1cccc(N(C)S(=O)(=O)c2ccc3[nH]c(=O)c(=O)[nH]c3c2)c1` the “activity, negative = inhibition” value was -4.96% (inactive).
With `CN(Cc1ccco1)c1ncnc2ccc(-c3ccccc3C(F)(F)F)cc12` the AC50 was 5010 nM (active).
For `CN(C)c1ncc2nc(CCc3ccccc3)c(=O)n(C3CC3)c2n1`, the AC50 was 3160 nM (active).
For `Cc1ccccc1N1CCN(C(=O)c2ccccc2NC(=O)/C=C\C(=O)O)CC1`, the “activity, negative = inhibition” value was 0.682% (inactive).
With `COC(=O)C/C=C\[C@@H](C)[C@@H](/C=N\O[C@@H](C)c1cn([C@H]2COC[C@H]2O)nn1)NS(=O)(=O)c1ccc(C)cc1` the activity, negative = inhibition was -5.92% [at 11.4 µM] (inactive).
With `CCc1cc2c(c(CC)n1)CCC(=O)N2Cc1ccc(-c2ccccc2-c2nn[nH]n2)cc1` the “activity, negative = inhibition” value was -18.6% (inactive).
For `C=CCN(CC=C)C(=O)C(=O)c1cc(C)n(-c2ccc([N+](=O)[O-])cc2)c1C`, the “activity, negative = inhibition” value was -5.98% (inactive).
`COc1ccc2[nH]cc(CCNc3nc(-c4ccc(N(C)C)cc4)nc4ccccc34)c2c1` was tested, and the AC50 was 1260 nM (active).
With `c1ncc(-c2ccc3c(c2)OCO3)c(NCCc2cnc[nH]2)n1` the AC50 was 398 nM (active).
With `Cc1ccc(OCC(=O)N/N=C\c2c(C)n(C)c3ccccc23)c([N+](=O)[O-])c1` the AC50 was 562 nM (active).
For `Oc1ccccc1C1Nc2cccc3cccc(c23)N1`, the AC50 was 1000 nM (active).
In the case of `COc1ccc(CNC(=O)c2csc(Cc3ccc(Cl)cc3)n2)cc1`, the AC50 is reported as 891 nM (active).
In the case of `COc1ccccc1CNC(=O)Cn1nnc(-c2ccncc2)n1`, the AC50 is reported as 12600 nM (active).
For `O=C(c1ccc(Cl)c(Cl)c1)c1cc(-c2ccccn2)c(N2CCOCC2)s1`, the AC50 was 11200 nM (active).
In the case of `Nc1ccn([C@@H]2CC[C@H](CO)O2)c(=O)n1`, the activity, negative = inhibition is reported as -8.58% [at 25.6 µM] (inactive).
In the case of `CNCCNS(=O)(=O)c1cccc2cnccc12`, the “activity, negative = inhibition” value is reported as -3.93% (inactive).
`CC1(C)C(=O)N(CCN2CCC(C(=O)c3ccc(F)cc3)CC2)c2ccccc21` was tested, and the “activity, negative = inhibition” value was -12.4% (inactive).
`CN(Cc1ccco1)c1ncncc1-c1cccnc1` was tested, and the AC50 was 5010 nM (active).
With `Cc1cc(C)c2cc(C#N)c(NCCOC(=O)c3ccccc3C)nc2c1` the AC50 was 1260 nM (active).
In the case of `Cc1cc(C)cc(N(C(=O)C2CCCC2)C2C=CS(=O)(=O)C2)c1` (centres undefined), the “activity, negative = inhibition” value is reported as 21.4% (inactive).
With `CCCCN(C)CCCNC(=O)CCn1nc(-c2ccccc2)ccc1=O` the “activity, negative = inhibition” value was -12.7% (inactive).
With `Cc1nc2cccc([N+](=O)[O-])c2n1CCCN(C)C` the activity, negative = inhibition was -16.9% [at 11.4 µM] (inactive).
For `COc1cccc(-c2[nH]nc3c2C(c2ccsc2)C(C#N)=C(N)O3)c1` (centres undefined), the AC50 was 1120 nM (active).
`COCc1nnc(NC(=O)CCN2C(=O)c3ccccc3C2=O)s1` was tested, and the “activity, negative = inhibition” value was -18% (inactive).
In the case of `CN(Cc1ccco1)c1ncnc2ccc(-c3ccccc3C#N)cc12`, the AC50 is reported as 1000 nM (active).
`N#Cc1nc(-c2ccc(OCc3ccccc3)cc2)oc1NCCN1CCOCC1` was tested, and the “activity, negative = inhibition” value was -24.4% (inactive).
`CN1CCN(C(=O)c2ccc3c(=O)n4c(nc3c2)CCCCC4)CC1` was tested, and the “activity, negative = inhibition” value was -16.5% (inactive).
`c1csc(CNc2ccnc(-c3ccoc3)n2)c1` was tested, and the AC50 was 1000 nM (active).
For `CCN(CC)c1ccc(/C=C/c2nc3ccccc3s2)cc1`, the AC50 was 2510 nM (active).
In the case of `NNC(=O)CCc1ccc2ccc3ccccc3c2c1`, the AC50 is reported as 31.6 nM (active).
With `Cc1ccc(CS(=O)(=O)Cc2ccc(C(=O)NCC3CCCO3)o2)cc1` (centres undefined) the “activity, negative = inhibition” value was -7.21% (inactive).
With `CC(=O)OC[C@H]1O[C@@H](O/N=C(\C)CCC(=O)OC[C@@H]2O[C@H](C#Cc3ccccc3)C=C[C@@H]2Oc2ccc(C)cc2)[C@H](OC(C)=O)[C@@H](OC(C)=O)[C@H]1OC(C)=O` the activity, negative = inhibition was -5.25% [at 11.4 µM] (inactive).
In the case of `COc1ccc(C(=O)Nc2ccc(S(=O)(=O)N3CCOCC3)cc2)cc1OC`, the “activity, negative = inhibition” value is reported as 7.02% (inactive).
